Bioassay records deposited in PubChem BioAssay by National Center for Advancing Translational Sciences (NCATS).
Rows were chosen to be rich in hits. Some 10% of all compounds tested hit in one or more screens of this group.
NPR1 antag – antagonists of human natriuretic peptide receptor Npr1; HEK293 hNpr1 GloSensor cGMP, ANP-stimulated luminescence; Potency, µM (highest dose often 46.3 µM), for inactives: at the highest dose activity change, negative = inhibition, usual class: inhibitors; 76,000 tested, 1.6% active; calls by dose curve; note: % is set by controls: 0 for no effect and ±100 for the full control effect; nearly all actives have a fitted effect of over 60% in size
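Compound pre-incubated 30 min at room temperature on GloSensor-loaded HEK293 cells stably carrying hNpr1 and the pGS-40F cGMP biosensor. Stimulation uses hNppA at 0.1 nM final; luminescence is taken at baseline and 20 min post-agonist.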
GPT2 inhibitor – GPT2 alanine aminotransferase inhibition | Q8TD30 | 100,000 tested, 0.25% active | Recombinant GPT2, coupled pyruvate oxidase/HRP Amplex Red fluorescence | Potency, µM (doses to about 57.7 µM), without a hit: top-dose activity change, negative = inhibition, usual class: inhibitors; note: % is set by controls: 0 for no effect and ±100 for the full control effect; nearly all actives have a fitted effect of over 60% in size
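GPT2 10ng/uL, a-KG 250uM, L-Ala 2mM, HEPES pH7.5 + 0.0001% Tween; 30 min RT. Then Amplex mix (PO/HRP/ThPP), 30 min RT dark, fluorescence. AOA 50uM used as positive control.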
3T3 cytotox – NIH 3T3 cell cytotoxicity; Potency, µM (doses to about 96.7 µM), without a hit: at the highest dose activity change, negative = cytotoxicity, most hits filed as inhibitors; NIH 3T3 viability, CellTiter-Glo ATP luminescence, 48-72 h; 94,000 tested, 4.3% active; AID 1345082; note: % is set by controls: 0 for no effect and ±100 for the full control effect; nearly all actives have a fitted effect of over 55% in size
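Viability of NIH 3T3 cells after 48 or 72 hr compound treatment at 37 °C was assessed by CellTiter-Glo, with luminescence imaged following a 10 min room-temperature step.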
HEK cytotox – HEK 293 cell cytotoxicity | Potency, µM (doses to about 115 µM), inactives show top-dose activity change, negative = cytotoxicity, usual class: inhibitors | HEK 293 viability, ATP luminescence (CellTiter-Glo), 48-72 h | 94,000 tested, 6.6% active; note: % is set by controls: 0 for no effect and ±100 for the full control effect; nearly all actives have a fitted effect of over 60% in size
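Pintool-delivered compounds were incubated with HEK 293 cells (250 cells/well) at 37 degree Celsius for 48 or 72 hr. ATP-dependent luminescence (CellTiter-Glo) then reported remaining viable cells.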
FLuc inh – inhibitors of firefly (Photinus pyralis) luciferase. P08659. purified P. pyralis luciferase, luminescence, biochemical. Potency, µM (doses to about 115 µM), most hits filed as inhibitors. 76,000 tested, 2.5% active. AID 1347043; note: % is set by controls: 0 for no effect and ±100 for the full control effect; nearly all actives have a fitted effect of over 65% in size
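Luminescence read by CCD imaging after purified firefly luciferase (10nM final) was added to substrate buffer holding 10uM D-luciferin and 10uM ATP, pH 7.5, pre-dosed with compound.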
NPR1 antag cnf – confirmation of human Npr1 natriuretic peptide receptor antagonists; shares compounds with NPR1 antag; HEK293 hNpr1 cGMP GloSensor luminescence, ANP-stimulated; Potency, µM (titrated, usually from 57.6 µM), for inactives: top-dose activity change, negative = inhibition, most hits filed as inhibitors; 1,400 tested, 76% active; calls by dose curve; note: nearly all actives have a fitted effect of over 70% in size
Npr2 selectivity – selectivity test of Npr1 antagonists against human Npr2. shares compounds with NPR1 antag. HEK293 hNpr2 GloSensor cGMP luminescence, CNP-stimulated. Potency, µM (series often up to 57.6 µM), inactives show at the highest dose activity change, negative = inhibition, usual class: inhibitors. 1,400 tested, 67% active; calls by dose curve; note: nearly all actives have a fitted effect of over 70% in size
FLuc counter – FLuc enzyme inhibition, Npr1 counter-screen; shares compounds with NPR1 antag; purified FLuc enzyme, luminescence, Km substrate; AID 1347047; 1,400 tested, 0.7% active; Potency, µM (titrated, usually from 57.6 µM), for inactives: at the top dose activity change, negative = inhibition, usual class: inhibitors; note: series mostly up to about 58 µM; 0% is about no effect
GloSensor ctrl – control cell line activity, Npr1 antagonist counter-screen; shares compounds with NPR1 antag; 1,400 tested, 69% active; Potency, µM (top dose mostly 57.6 µM), for inactives: top-dose activity change, negative = inhibition, usual class: inhibitors; HEK293 GloSensor cGMP, SNP-stimulated, luminescence; AID 1347051; calls by dose curve; note: % is set by controls: 0 for no effect and ±100 for the full control effect; nearly all actives have a fitted effect of over 70% in size
Numbers without * were called inactive; i = inactive; u = inconclusive; x = no result shown; [ ] = dose if it differs, or a comment. Unless noted, calls come from the whole dose curve; as a rule, active = well fitted curve in the direction sought with a large enough effect; inconclusive = small, poorly fitted or top-dose-only effect, or another doubt; inactive = no such curve, though single readings can be large; an effect the other way counts as inactive or inconclusive. Potency is the fitted concentration of half-maximal effect.

SMILES	NPR1 antag	GPT2 inhibitor	3T3 cytotox	HEK cytotox	FLuc inh	NPR1 antag cnf	Npr2 selectivity	FLuc counter	GloSensor ctrl
COc1ccc(NC(=O)O[C@@H]2CO[C@H]3[C@@H]2OC[C@@H]3NC(=S)Nc2ccc(Cl)cc2)cc1	13µM*	2%	u	45µM*	i	24µM*	u	1%	24µM*
NCc1cccc(-c2ccc(O)cc2)c1	x	u	-21%[138 µM]	-16%[172 µM]	x	x	x	x	x
CC(=O)N1CCC(c2nnc3n2C(C(=O)NCc2ccccc2Cl)CC3)CC1 (stereo not given)	x	i	-4%	0%	x	x	x	x	x
COc1ccc(-c2c(C(=O)N3CCN(C(C)=O)CC3)nc3sccn23)cc1	x	1%	1%	i	x	x	x	x	x
C=CCOC(=O)C1=C(C)N=C2SC=C(CC(=O)N3CCCC3)N2C1c1cc(OC)cc(OC)c1 (stereo not given)	10µM*	i	-17%	u	i	17µM*	15µM*	3%	6%
CN1CCN(Cc2ccc(Nc3cnc4ccc(-c5ccccc5)nn34)cc2)CC1	32µM*	-11%[88.5 µM]	u	25µM*	i	31µM*	31µM*	-4%[86.2 µM]	22µM*
O=C(CC1CCCCC1)N1CCC(Cc2nc(-c3ccc(F)cc3)no2)CC1	4µM*	3%	u	u	i	4.8µM*	5.4µM*	-1%	4.8µM*
CCc1cccc(NC(=O)Cn2c(N(C)Cc3ccccc3)nc(C)cc2=O)c1	8.9µM*	-5%	u	u	i	11µM*	12µM*	0%	9.7µM*
CC1=NS(=O)(=O)N(C)C=C1C(=O)OCc1nc(-c2ccccc2)oc1C	10µM*	i	u	u	i	12µM*	14µM*	5%	11µM*
O=c1[nH]c(C2CCCN(Cc3ccc(-c4cccs4)cc3)C2)nc2ccc(F)cc12 (stereo not given)	16µM*	-1%	u	40µM*	i	24µM*	27µM*	1%	31µM*
CCO[C@H]1CN(Cc2ccccc2OCCn2ccnc2)C[C@@H]1O	1%	-4%	-17%	-4%	i	x	x	x	x
Cc1noc(C)c1-c1cc2cc(CN(C)C)oc2c(NCc2cccnc2)n1	7%[70.6 µM]	i	u	u	i	x	x	x	x
COc1ccc(CCCNc2cc(C3CC(O)C3)ncn2)cc1 (stereo not given)	10µM*	-5%	-27%	u	i	19µM*	19µM*	-1%	14µM*
COCCn1ncc(N2CCC(C(=O)N3CCC(C(N)=O)(N4CCCCC4)CC3)C2)cc1=O (stereo not given)	3%	i	2%	-2%	i	x	x	x	x
c1csc(-c2nc3nccc(-c4ccncc4)n3n2)c1	3%	-6%	-14%	-4%	i	x	x	x	x
O=C(c1cc(-c2ccccc2F)cc2c1OCCN2Cc1cccnc1)N1CCC1	u	-2%[88.5 µM]	u	u	i	u	u	1%[86.2 µM]	-11%[86.2 µM]
Cn1cc(CC(=O)N2CCCc3ncc(C(=O)N4CCC(c5ccccc5)CC4)cc32)c2ccccc21	16µM*	-2%	u	40µM*	i	22µM*	22µM*	6%	19µM*
